Compounds without any hit were thinned out: in the full panel of roughly 83,000, 20% have a hit.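 Negative percent growth values reflect cell death: -40 means 40% of the cells present at the start died, and -100 means all died.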 Calls of active or inactive are those of the source. The calls were made as follows: active = growth percent below 10; inactive = the rest.

The subject of one assay is SNB-75 CNS. Kind of assay: NCI-60 one-dose screen, 48 h (100 = growth as untreated, 0 = no growth, -100 = all killed). The conditions noted are these: 10 µM unless noted.
Turning to `Cc1ccc2nc(NC(=O)CSc3nc(-c4ccccc4)c(C#N)c(=O)n3Cc3ccccc3)sc2c1`, the growth is 63.5% (inactive). Still for that read-out and setting: under `COc1ccc(C2=Nc3c(N)ncnc3NC(c3ccc4c(c3)OCO4)C2)cc1` (stereo not given) stands 66.2% (inactive); under `Clc1ccc(-c2c3ccc(=[N+]4CCCCC4)cc-3oc3cc(N4CCCCC4)ccc23)cc1`, -70.1% (active); under `CCCCN(CCCC)CC(C)(C)C(O)c1ccc(OC)c2ccccc12` (stereo not given), 101% (inactive). As to `C(=N\Nc1ncc(-c2cc3cc4c(cc3o2)OCO4)s1)/c1ccco1`, the growth is 51.2% (inactive). Still for that read-out and setting: the result for `O=C(c1ccccc1)c1c(/C=C/c2ccccc2)nc2ccccc2c1/C=C/c1ccc(Br)cc1` reads 83.1% (inactive). Still for that read-out and setting: under `Cc1cc(NCc2cc(Nc3ccnc4cc(Cl)ccc34)ccc2F)nc(N2CCN(c3ccccc3)CC2)n1` stands 57.7% (inactive); under `O=[N+]([O-])c1ccc(N2c3ccncc3Sc3ccncc32)cc1`, 98.9% (inactive); under `COc1cc(C2CC(=O)Nc3c2c(C)nn3-c2nc3ccccc3[nH]2)c(OC)c(OC)c1OC` (stereo not given), 1.94% (active). Consider `Cc1c2c(c(C)c3c1oc1cc(O)ccc13)C(=O)N(CCN1CCCCC1)C2=O`, for which the growth is 87.3% (inactive). Still for that read-out and setting: under `COCN1CCC2N(COC)CCC3N(COC)CCC1N23` (stereo not given) stands 90.8% (inactive). As for `Cc1cc(C)c(-c2c(C)cc(C)cc2CBr)c(CBr)c1`, the growth was 92.3% (inactive).

The next assay concerns SNB-19 CNS. The assay is described as above. The conditions noted are these: 10 µM unless noted.
With `COC(=O)[C@]12CC[C@@H](C)[C@H](C)[C@@H]1C1=CC[C@@H]3[C@@]4(C)C(C=O)=C[C@@](C)(COC(C)=O)[C@@H]4[C@H](O)C[C@@]3(C)[C@]1(C)CC2`, the growth was 29.4% (inactive). With `CCc1c2c(nc3ccc(OC(=O)OCc4ccc(B5OC(C)(C)C(C)(C)O5)cc4)cc13)-c1cc3c(c(=O)n1C2)COC(=O)[C@]3(O)CC`, the growth was 1.62% (active).

`N#Cc1c(N2CCNCC2)nc2sc3cc(Cl)c(Cl)cc3n2c1=N`: the growth was 98.5% (inactive). The same measure, in the same setting: the result for `Cc1ccc(/C=C/c2c(C(=O)/C=C/c3ccc(C(F)(F)F)cc3)c(C)nc3ccccc23)cc1` reads -62.9% (active); that for `COc1ccc2c(c1)[nH]c(=O)c1c3cccnc3cn21`, 32.7% (inactive); that for `COc1ccc2c(c1)C(=O)/C(=C/c1cccc(OCC(=O)Nc3nc(C)c(C)s3)c1)O2`, 80.6% (inactive).

`COc1cccc(-c2nn(-c3ccccc3)cc2-c2ccnc(NCCNC(=O)c3ccccc3)c2)c1`: the growth was 72.3% (inactive). The same measure, in the same setting: under `COC(=O)/C=C1\S/C(=N\NS(=O)(=O)c2ccc(C)cc2)N(c2ccccc2)C1=O` stands 97% (inactive); under `Cc1ccc(-c2cc3c(cc2O)C2CCCCC2(N2CCOCC2)O3)cc1` (stereo not given), 98.7% (inactive); under `CCOc1ccccc1-c1cc(-c2cccs2)c(C#N)c(=O)[nH]1`, 86.1% (inactive). The same measure, in the same setting: under `N#Cc1nc(C#N)c(Sc2ccccc2)c(Sc2ccccc2)c1Sc1ccccc1` stands -45.7% (active); under `CCN1CCN(c2cc(C)nc(NCc3cc(Nc4ccnc5cc(Cl)ccc45)ccc3F)n2)CC1`, 68.3% (inactive); under `Cn1ccc2c(c1=O)C(=O)c1nccc3c1c-2nc1ccccc13`, -74.4% (active). Still for that read-out and setting: the result for `COC1=CC(=O)C[C@@H](C)[C@]12Oc1c(Cl)c(OC)cc(OC)c1C2=O` reads 95.7% (inactive); that for `O=C1CCc2c(sc3[nH]c(=S)n(-c4ccc(OC(F)(F)F)cc4)c(=O)c23)C1`, 17.1% (inactive).

Consider `COc1cc(C(=O)/C=C/c2c(-c3ccc(F)cc3)nc3sc(C)cn23)cc(OC)c1OC`, for which the growth was 66.5% (inactive). With `Cc1nn(-c2ccccc2)c(Oc2ccc(Cl)cc2)c1/C=N\N=c1/sc2ccccc2n1C`, the growth was 99.1% (inactive). Still for that read-out and setting: the result for `COC(=O)c1ccc(C2Nc3ccc(S(=O)(=O)Nc4ccc(C)c(C)c4)cc3C3OCCC23)cc1` (stereo not given) reads 78.2% (inactive); that for `CCCCCCCCn1ccc2cc(NC(=O)Cn3cc(CN4CCCC4)nn3)ccc21`, 0.775% (active). Regarding `O=S(=O)(Nc1cccc(Cl)c1)c1ccc(-c2cnc(C3CC3)o2)cc1`, the growth is 24.1% (inactive).

For the molecule `COc1ccc(-c2nc(SC(C)C)nc(NNC(N)=S)c2C#N)cc1`, the growth is 38% (inactive). Still for that read-out and setting: the result for `Cc1cc(NCc2cc(Nc3ccnc4cc(Cl)ccc34)ccc2F)nc(N2CCN(C)CC2)n1` reads 29.7% (inactive); that for `Cc1ccc2nc(C)c(-c3nnc(SCc4ccc(C#N)cc4)o3)n2c1`, 90.7% (inactive); that for `CCN1C(=O)N(CC)C2Nn3c(s/c(=C\c4ccc(Cl)cc4Cl)c3=O)=NC21` (stereo not given), 48.6% (inactive). As to `C[n+]1cc2cc(C(N)=O)[nH]c3c(=N)c(Cl)c(N)c1c23`, the growth was 75.1% (inactive). As to `CCc1ccccc1-n1c(-c2ccc(Cl)cc2)cc(-c2ccc(Cl)cc2)c(C#N)c1=O`, the growth was 109% (inactive). Still for that read-out and setting: under `Cc1ccc2nc(NC(=O)CSc3nc(-c4ccccc4)c(C#N)c(=O)n3Cc3ccccc3)sc2c1` stands 78.3% (inactive); under `COc1ccc(C2=Nc3c(N)ncnc3NC(c3ccc4c(c3)OCO4)C2)cc1` (stereo not given), 85% (inactive); under `Clc1ccc(-c2c3ccc(=[N+]4CCCCC4)cc-3oc3cc(N4CCCCC4)ccc23)cc1`, -90% (active). Still for that read-out and setting: under `CCCCN(CCCC)CC(C)(C)C(O)c1ccc(OC)c2ccccc12` (stereo not given) stands 76.3% (inactive); under `C(=N\Nc1ncc(-c2cc3cc4c(cc3o2)OCO4)s1)/c1ccco1`, 53.9% (inactive); under `O=C(c1ccccc1)c1c(/C=C/c2ccccc2)nc2ccccc2c1/C=C/c1ccc(Br)cc1`, 88.9% (inactive).

Turning to `Cc1cc(NCc2cc(Nc3ccnc4cc(Cl)ccc34)ccc2F)nc(N2CCN(c3ccccc3)CC2)n1`, the growth is 76.5% (inactive). On the same count and under the same terms, the result for `O=[N+]([O-])c1ccc(N2c3ccncc3Sc3ccncc32)cc1` reads 107% (inactive); that for `COc1cc(C2CC(=O)Nc3c2c(C)nn3-c2nc3ccccc3[nH]2)c(OC)c(OC)c1OC` (stereo not given), 62.9% (inactive). Still for that read-out and setting: under `Cc1c2c(c(C)c3c1oc1cc(O)ccc13)C(=O)N(CCN1CCCCC1)C2=O` stands 88.9% (inactive); under `COCN1CCC2N(COC)CCC3N(COC)CCC1N23` (stereo not given), 93.6% (inactive); under `Cc1cc(C)c(-c2c(C)cc(C)cc2CBr)c(CBr)c1`, 86.2% (inactive).

Values taken from PubChem BioAssay (NCI).
